Results filed as inconclusive are left out. For part of these data: Entries with a potency or affinity are not part of this list. Active and inactive are the calls of the source.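 How the source made its calls, unless noted: active means thallium flux through the channel raised or lowered by more than 3 SD from vehicle-only wells, actives on both sides; inactive means the rest.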
Key:
[1] = test system: Aerobactin synthetase IucA (Klebsiella pneumoniae); assay: IucA aerobactin synthetase inhibitors, biochemical, Tocris library, absorbance (AID 1345561; call rule not given here;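 further: 100% = enzyme without compound and 0% = no enzyme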); settings: purified IucA enzyme assay, absorbance (OD) read-out; stronger effect = lower value;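 tested at 8 µM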
[2] = growth inhibition of DIPG glioma cells, dose response, cell-based, SU-DIPG-XIII, MIPE4.0, CellTiter-Glo, qHTS (AID 1347061; cut-off not given, nearly all actives have AC50 up to about 37 µM;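 further: cells exposed to compound for 48 hours before readout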); settings: SU-DIPG-XIII viability, CellTiter-Glo ATP luminescence
[3] = growth inhibition of DIPG glioma cells, dose response, cell-based, JHH-DIPG-1, MIPE4.0, CellTiter-Glo, qHTS (AID 1347062; cut-off not given, nearly all actives have AC50 up to about 27 µM;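 on AC50: cells exposed to compound for two days before readout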); settings: JHH-DIPG-1 viability, CellTiter-Glo ATP luminescence
[4] = growth inhibition of DIPG glioma cells, dose response, cell-based, SU-DIPG-XVII, MIPE5.0, CellTiter-Glo, qHTS (AID 1347060; cut-off not given, nearly all actives have AC50 up to about 26 µM;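 on AC50: cells exposed to compound for 48 hours before viability readout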); settings: SU-DIPG-XVII viability, CellTiter-Glo ATP luminescence
[5] = growth inhibition of DIPG glioma cells, dose response, cell-based, SU-DIPG-XIII, MIPE5.0, CellTiter-Glo, qHTS (AID 1347064; cut-off not given, nearly all actives have AC50 up to about 23 µM;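 on AC50: cells exposed to compound for 48 hours before the viability read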); settings: SU-DIPG-XIII viability, CellTiter-Glo ATP luminescence
[6] = viability loss in pontine glioma line – cell-based, SU-DIPG-XXV, MIPE5.0, CellTiter-Glo, qHTS, dose response (AID 1347065; cut-off not given, nearly all actives have AC50 up to about 26 µM;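 further: cells exposed to compound for 48 hours before ATP readout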); settings: CellTiter-Glo ATP luminescence
[7] = JHH-DIPG-1 glioma cell viability, MIPE5.0 library, CellTiter-Glo luminescence, qHTS (AID 1347067; cut-off not given, nearly all actives have AC50 up to about 26 µM;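 further: cells exposed to compound for 48 hours before readout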); settings: JHH-DIPG-1 glioma viability, CellTiter-Glo ATP luminescence
[8] = SU-DIPG-XXV glioma cell viability, MIPE5.0 library, qHTS (AID 1347068; cut-off not given, nearly all actives have IC50 up to about 30 µM;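 on IC50: cells exposed to compound for 48 hours before viability readout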)
F380Y/beta1 = assay: modulators of BK channel variants, profiling panel, selectivity assay, cell-based, U2OS BacMam, thallium flux, beta subunits (AID 1259406); settings: at 30 µM;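 further: initial slope of Thallos dye fluorescence rise after thallium is added; log ratio against the mean of 0.3% DMSO vehicle wells on the same plate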
F380Y/beta4 = assay: as above; settings: at 30 µM
[9] = molecular target: Calcium-activated potassium channel subunit alpha-1 (Homo sapiens) + Leucine-rich repeat-containing protein 26 (Homo sapiens) (UniProt Q12791+Q2I0M4); assay: as above; settings: F380Y/Slo1WT/gamma1, at 30 µM
Chain of Calcium-activated potassium channel subunit alpha-1 (Homo sapiens) + Leucine-rich repeat-containing protein 26 (Homo sapiens) (Q2I0M4 whole entry, looked up, one chain of several): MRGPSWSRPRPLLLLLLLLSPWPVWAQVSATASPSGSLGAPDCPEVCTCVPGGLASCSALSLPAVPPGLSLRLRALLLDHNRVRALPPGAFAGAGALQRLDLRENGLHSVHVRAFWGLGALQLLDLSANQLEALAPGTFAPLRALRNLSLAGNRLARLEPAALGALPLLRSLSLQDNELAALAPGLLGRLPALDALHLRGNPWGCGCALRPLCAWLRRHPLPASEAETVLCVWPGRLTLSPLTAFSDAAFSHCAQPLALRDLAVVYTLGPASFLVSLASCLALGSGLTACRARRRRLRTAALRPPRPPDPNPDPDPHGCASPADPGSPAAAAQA

R275C = assay: as above; settings: at 30 µM
R275C/beta1 = assay: as above; settings: at 30 µM
R275C/beta2Delta = assay: as above; settings: at 30 µM
R275C/beta4 = assay: as above; settings: at 30 µM
R275C/Slo1WT/beta2 = assay: as above; settings: at 30 µM
[10] = test system: Neuropilin-2 / VEGF-C interaction (human); assay: inhibitors of NRP2–VEGF-C binding, biochemical, microplate binding format, z-score (AID 743281; call rule not given here); settings: microplate NRP2/VEGF-C binding assay; stronger effect = lower value
[11] = modulation of C. elegans fzo-1 (AID 1259413; call rule not given here;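 further: fzo-1 mutant C. elegans worms in liquid wells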); settings: C. elegans fzo-1 modulator screen, mean read-out; stronger effect = higher value
[12] = molecular target: Calcium-dependent protein kinase 1 (Plasmodium falciparum (isolate 3D7)) (UniProt P62344); assay: PfCDPK1 kinase inhibitors, biochemical, TCAMS library (AID 1159585; cut-off not given, nearly all actives have IC50 up to about 0.98 µM;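 further: inhibitors leave more ATP so luminescence rises with inhibition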); settings: recombinant PfCDPK1, Kinase-Glo ATP depletion luminescence
Chain of Calcium-dependent protein kinase 1 (Plasmodium falciparum (isolate 3D7)) (P62344 whole entry, looked up): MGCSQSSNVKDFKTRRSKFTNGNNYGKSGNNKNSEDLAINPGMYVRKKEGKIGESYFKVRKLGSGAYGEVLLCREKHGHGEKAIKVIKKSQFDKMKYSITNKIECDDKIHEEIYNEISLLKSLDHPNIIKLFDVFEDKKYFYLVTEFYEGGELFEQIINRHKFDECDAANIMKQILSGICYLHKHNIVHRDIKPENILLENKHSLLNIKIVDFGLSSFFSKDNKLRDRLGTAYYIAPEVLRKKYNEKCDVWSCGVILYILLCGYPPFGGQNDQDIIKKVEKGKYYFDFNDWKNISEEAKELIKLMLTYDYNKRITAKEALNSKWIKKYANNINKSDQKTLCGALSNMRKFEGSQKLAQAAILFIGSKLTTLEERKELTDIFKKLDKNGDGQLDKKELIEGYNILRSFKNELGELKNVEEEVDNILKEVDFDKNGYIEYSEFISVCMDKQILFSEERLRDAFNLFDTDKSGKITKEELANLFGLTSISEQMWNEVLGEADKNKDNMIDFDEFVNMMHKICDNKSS

[13] = molecular target: Plasmodium falciparum protein kinase 6 (PK6, PF3D7_1337100) (UniProt Q8IDW1); assay: PfPK6 kinase inhibitors, biochemical, TCAMS library (AID 1159586; call rule not given here); settings: recombinant PfPK6, Kinase-Glo ATP depletion luminescence
Chain of Plasmodium falciparum protein kinase 6 (PK6, PF3D7_1337100) (Q8IDW1 1-305): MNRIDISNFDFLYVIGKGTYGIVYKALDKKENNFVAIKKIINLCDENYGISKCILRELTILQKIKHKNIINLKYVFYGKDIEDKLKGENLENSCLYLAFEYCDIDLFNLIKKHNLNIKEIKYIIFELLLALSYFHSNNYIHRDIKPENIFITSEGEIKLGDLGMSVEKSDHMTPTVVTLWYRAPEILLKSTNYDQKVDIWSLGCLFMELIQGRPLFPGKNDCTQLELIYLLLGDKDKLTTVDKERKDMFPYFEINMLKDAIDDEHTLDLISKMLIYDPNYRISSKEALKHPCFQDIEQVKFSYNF

Clc1cccc(SC2CCNCC2)n1
inactive: remaining activity [1] 108%

COc1ccc2c(c1OC)CN1CCc3cc4c(cc3C1C2)OCO4 (centres undefined)
inactive: outcome [2]
active: AC50 [3] 14800 nM

CN(C)CCc1ccc(O)cc1
inactive: outcome [2] | outcome [3]

CN1C[C@H](CNC(=O)OCc2ccccc2)C[C@@H]2c3cccc4c3c(cn4C)C[C@H]21
inactive: remaining activity [1] 86.6%

COc1cccc2c1C(=O)c1c(O)c3c(c(O)c1C2=O)C[C@@](O)(C(=O)CO)CC3OC1CC(N2CCOC(OC)C2)C(O)C(C)O1 (some centres undefined)
active: AC50 [4] 4.17 nM | AC50 [5] 7.42 nM | AC50 [6] 23.5 nM | AC50 [7] 14.8 nM | IC50 [8] 332 nM

Cc1nccc2c1[nH]c1ccccc12
inactive: remaining activity [1] 108%

O=C1CC[C@@]2(O)[C@H]3Cc4ccc(O)c5c4[C@@]2(CCN3CC2CC2)[C@H]1O5
inactive: outcome [4] | outcome [2] | outcome [5] | outcome [6] | outcome [7] | outcome [8] | log fold change Tl+ flux (F380Y/beta1) -0.0461 | log fold change Tl+ flux (F380Y/beta4) -0.0353 | log fold change Tl+ flux [9] -0.0199 | log fold change Tl+ flux (R275C) -0.0442 | log fold change Tl+ flux (R275C/beta1) 0.0294 | log fold change Tl+ flux (R275C/beta2Delta) -0.0407 | log fold change Tl+ flux (R275C/beta4) -0.0587 | log fold change Tl+ flux (R275C/Slo1WT/beta2) 0.0463

CC[C@@H](CO)NC(=O)[C@@H]1C=C2c3cccc4[nH]cc(c34)C[C@H]2N(C)C1
inactive: remaining activity [1] 127%

c1ccc2c3c([nH]c2c1)CNCC3
inactive: z-score [10] -0.415 | mean signal [11] 258 | log fold change Tl+ flux (F380Y/beta1) -0.00595 | log fold change Tl+ flux (F380Y/beta4) -0.0163 | log fold change Tl+ flux [9] 0.00353 | log fold change Tl+ flux (R275C) 0.0253 | log fold change Tl+ flux (R275C/beta1) -0.0273 | log fold change Tl+ flux (R275C/beta2Delta) -0.0332 | log fold change Tl+ flux (R275C/beta4) -0.016 | log fold change Tl+ flux (R275C/Slo1WT/beta2) -0.0345

FC(F)(F)c1cccc(N2CCNCC2)c1
inactive: z-score [10] -0.497 | mean signal [11] 282 | log fold change Tl+ flux [9] -0.00699 | log fold change Tl+ flux (R275C) 0.0139 | log fold change Tl+ flux (R275C/beta1) 0.0717 | log fold change Tl+ flux (R275C/beta2Delta) 0.00655

COc1ccc2[nH]cc(CCN)c2c1
inactive: z-score [10] 0.413 | mean signal [11] 258 | log fold change Tl+ flux (F380Y/beta1) 0.0119 | log fold change Tl+ flux (F380Y/beta4) -0.0167 | log fold change Tl+ flux [9] -0.0293 | log fold change Tl+ flux (R275C) -0.061 | log fold change Tl+ flux (R275C/beta1) -0.0101 | log fold change Tl+ flux (R275C/beta2Delta) -0.00391 | log fold change Tl+ flux (R275C/beta4) 0.0135 | log fold change Tl+ flux (R275C/Slo1WT/beta2) 0.00615

O=c1c2ccccc2[se]n1-c1ccccc1
inactive: z-score [10] 0.167 | mean signal [11] 217

NC(=O)CS(=O)C(c1ccccc1)c1ccccc1 (centres undefined)
inactive: z-score [10] 0.787 | mean signal [11] 263 | log fold change Tl+ flux (F380Y/beta1) 0.0487 | log fold change Tl+ flux (F380Y/beta4) 0.00509 | log fold change Tl+ flux [9] -0.00311 | log fold change Tl+ flux (R275C) -0.0429 | log fold change Tl+ flux (R275C/beta1) 0.0162 | log fold change Tl+ flux (R275C/beta2Delta) 0.0129 | log fold change Tl+ flux (R275C/beta4) 0.0208 | log fold change Tl+ flux (R275C/Slo1WT/beta2) 0.0297

C=C[C@H]1CN2CC[C@H]1C[C@@H]2[C@@H](O)c1ccnc2ccccc12
inactive: outcome [12] | outcome [13]

Clc1ccc(COC(Cn2ccnc2)c2ccc(Cl)cc2Cl)c(Cl)c1 (centres undefined)
inactive: mean signal [11] 182 | log fold change Tl+ flux (F380Y/beta1) -0.101 | log fold change Tl+ flux [9] 0.0222 | log fold change Tl+ flux (R275C) -0.0411 | log fold change Tl+ flux (R275C/beta1) 0.0424 | log fold change Tl+ flux (R275C/beta2Delta) -0.0245 | log fold change Tl+ flux (R275C/beta4) 0.0768 | log fold change Tl+ flux (R275C/Slo1WT/beta2) 0.0237
active: log fold change Tl+ flux (F380Y/beta4) -0.445

CC[C@@]1(O)C(=O)OCc2c1cc1n(c2=O)Cc2cc3ccccc3nc2-1
inactive: remaining activity [1] 122% | outcome [8]
active: AC50 [4] 16.6 nM | AC50 [7] 1480 nM

C=C[C@H]1CN2CC[C@H]1C[C@H]2[C@H](O)c1ccnc2ccccc12
inactive: outcome [12] | outcome [13]

COc1cc2c(cc1OC)[C@@]13CCN4CC5=CCO[C@H]6CC(=O)N2[C@H]1[C@H]6[C@H]5C[C@H]43
inactive: z-score [10] -0.249 | mean signal [11] 265 | log fold change Tl+ flux (F380Y/beta1) -0.0206 | log fold change Tl+ flux (F380Y/beta4) 0.0166 | log fold change Tl+ flux [9] -0.0482 | log fold change Tl+ flux (R275C) -0.0395 | log fold change Tl+ flux (R275C/beta1) 0.0112 | log fold change Tl+ flux (R275C/beta2Delta) -0.0452 | log fold change Tl+ flux (R275C/beta4) -0.00487 | log fold change Tl+ flux (R275C/Slo1WT/beta2) -0.0314

CC(C)CC(N(C)C)C1(c2ccc(Cl)cc2)CCC1 (centres undefined)
inactive: outcome [10] | z-score [10] -0.0182 | mean signal [11] 232 | outcome [4] | outcome [3] | outcome [6] | outcome [7] | outcome [8]
active: AC50 [2] 23500 nM

CC[C@H]1CN2CC[C@H]1C[C@@H]2[C@@H](O)c1ccnc2ccc(OC)cc12
inactive: outcome [12] | outcome [13]

C=CCN1CC[C@]23c4c5ccc(O)c4O[C@H]2C(=O)CC[C@@]3(O)[C@H]1C5
inactive: remaining activity [1] 101% | log fold change Tl+ flux (F380Y/beta1) 0.0814 | log fold change Tl+ flux (F380Y/beta4) 0.0525 | log fold change Tl+ flux [9] -0.00699 | log fold change Tl+ flux (R275C) 0.034 | log fold change Tl+ flux (R275C/beta1) 0.000161 | log fold change Tl+ flux (R275C/beta2Delta) 0.0302 | log fold change Tl+ flux (R275C/beta4) 0.00421 | log fold change Tl+ flux (R275C/Slo1WT/beta2) 0.0157

COc1ccc(C[C@H]2NC[C@H](O)[C@H]2OC(C)=O)cc1
inactive: outcome [12] | outcome [13] | remaining activity [1] 125%

CC1=C(O)C(=O)C=C2C1=CC=C1[C@@]2(C)CC[C@@]2(C)[C@@H]3C[C@](C)(C(=O)O)CC[C@]3(C)CC[C@]12C
active: AC50 [4] 2090 nM | AC50 [2] 3320 nM | AC50 [3] 2640 nM | AC50 [5] 2350 nM | AC50 [6] 1660 nM | AC50 [7] 934 nM | IC50 [8] 11800 nM

COc1cc(OC)c(OC)cc1C=O
inactive: outcome [2] | outcome [3]

COC1=C[C@@H]2[C@@H]3Cc4ccc(OC)c(O)c4[C@]2(CCN3C)CC1=O
active: AC50 [2] 3320 nM
inactive: outcome [5] | outcome [6] | outcome [7] | outcome [8]

— PubChem BioAssay
